# In paper PMC7862700, “An all-to-all approach to the identification of sequence-specific readers for epigenetic DNA modifications on cytosine”:
# Columns and labels:
# Assay in all cases: DAPPL (digital affinity profiling via proximity ligation, sequencing); 10 mM Tris-HCl pH 7.5, 50 mM NaCl, 1 mM DTT, 4% glycerol, room temperature, 30 min; GST-TFs on glutathione beads, 16-mer random dsDNA library, 0.1% formaldehyde crosslink after washing; high values mean tight binding
# Conditions in all cases: protein: recombinant; tags: N-terminal GST; dsDNA, one strand shown
# [1] = molecular target: T1, FEV (Homo sapiens, UniProt Q99581 1-238)
# T1 sequence: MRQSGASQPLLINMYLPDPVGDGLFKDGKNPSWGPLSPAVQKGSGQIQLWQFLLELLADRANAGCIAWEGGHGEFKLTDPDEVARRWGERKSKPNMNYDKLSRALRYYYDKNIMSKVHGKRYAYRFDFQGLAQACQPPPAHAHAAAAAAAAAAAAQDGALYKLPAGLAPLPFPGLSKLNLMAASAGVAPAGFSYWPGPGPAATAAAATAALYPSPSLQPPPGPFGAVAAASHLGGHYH
# Outline: (§1)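 Yeast served to express human transcription factors as GST fusions, which were then captured on glutathione beads and labelled with DNA barcodes. Pooled with a tag-only sample, they were incubated with 200 nmole of a 16-mer random double-stranded DNA library for 30 min at room temperature in Tris/NaCl/DTT/glycerol buffer, washed, crosslinked with 0.1% formaldehyde, ligated by proximity, amplified by PCR and sequenced. Dividing each hexamer's read frequency for a factor by its frequency for the tag-only sample gives the binding signal.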
# [2] = molecular target: ETV5 (Homo sapiens, UniProt P41161 1-510)
# Outline: as §1
# [3] = molecular target: T2, SPIC (Homo sapiens, UniProt Q8N5J4 1-248)
# T2 sequence: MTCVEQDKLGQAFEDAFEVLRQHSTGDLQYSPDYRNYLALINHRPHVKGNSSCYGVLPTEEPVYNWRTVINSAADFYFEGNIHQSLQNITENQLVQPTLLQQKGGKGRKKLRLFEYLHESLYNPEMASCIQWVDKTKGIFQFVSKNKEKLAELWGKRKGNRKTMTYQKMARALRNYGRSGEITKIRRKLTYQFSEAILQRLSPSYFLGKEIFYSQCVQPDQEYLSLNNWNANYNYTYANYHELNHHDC
# Outline: as §1
# [4] = molecular target: ELF4 (Homo sapiens, UniProt Q99607 1-663)
# Outline: as §1
# [5] = molecular target: T3, ELK4 (Homo sapiens, UniProt P28324-2 1-405)
# T3 sequence: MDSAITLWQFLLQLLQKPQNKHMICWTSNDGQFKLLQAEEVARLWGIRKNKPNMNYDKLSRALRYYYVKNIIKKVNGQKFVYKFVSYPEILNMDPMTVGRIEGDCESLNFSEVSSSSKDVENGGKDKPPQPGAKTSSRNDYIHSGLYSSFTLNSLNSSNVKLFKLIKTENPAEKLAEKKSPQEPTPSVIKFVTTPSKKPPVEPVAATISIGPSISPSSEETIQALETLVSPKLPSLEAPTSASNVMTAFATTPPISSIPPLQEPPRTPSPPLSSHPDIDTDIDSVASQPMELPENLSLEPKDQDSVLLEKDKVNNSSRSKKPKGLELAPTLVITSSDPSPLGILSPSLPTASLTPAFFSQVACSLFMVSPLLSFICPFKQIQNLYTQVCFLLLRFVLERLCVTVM
# Outline: as §1
# [6] = molecular target: T4, ETV2 (Homo sapiens, UniProt O00321 1-342)
# T4 sequence: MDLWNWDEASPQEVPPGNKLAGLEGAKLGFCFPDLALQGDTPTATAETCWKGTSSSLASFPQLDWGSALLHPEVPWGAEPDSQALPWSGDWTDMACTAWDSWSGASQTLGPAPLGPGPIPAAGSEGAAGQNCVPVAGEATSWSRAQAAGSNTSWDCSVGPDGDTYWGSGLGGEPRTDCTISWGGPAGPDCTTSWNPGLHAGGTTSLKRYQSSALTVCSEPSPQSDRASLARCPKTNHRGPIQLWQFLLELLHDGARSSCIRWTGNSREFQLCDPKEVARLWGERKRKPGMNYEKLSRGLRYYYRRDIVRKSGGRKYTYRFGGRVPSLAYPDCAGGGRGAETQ
# Outline: as §1
# [7] = molecular target: T5, ELF3 (Homo sapiens, UniProt P78545 1-371)
# T5 sequence: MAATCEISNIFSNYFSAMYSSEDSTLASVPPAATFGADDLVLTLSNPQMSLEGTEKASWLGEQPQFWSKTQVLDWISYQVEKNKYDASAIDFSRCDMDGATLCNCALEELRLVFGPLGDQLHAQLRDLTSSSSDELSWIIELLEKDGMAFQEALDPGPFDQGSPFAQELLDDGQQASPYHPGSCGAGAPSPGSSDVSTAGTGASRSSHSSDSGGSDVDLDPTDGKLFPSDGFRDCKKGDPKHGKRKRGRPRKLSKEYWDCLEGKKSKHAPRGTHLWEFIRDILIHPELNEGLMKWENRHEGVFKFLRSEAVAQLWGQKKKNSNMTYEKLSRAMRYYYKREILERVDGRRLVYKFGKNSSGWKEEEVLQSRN
# Outline: as §1
# [8] = molecular target: ETV1 (Homo sapiens, UniProt P50549 1-477)
# Outline: as §1
# [9] = molecular target: T6, ERF (Homo sapiens, UniProt P50548 1-548)
# T6 sequence: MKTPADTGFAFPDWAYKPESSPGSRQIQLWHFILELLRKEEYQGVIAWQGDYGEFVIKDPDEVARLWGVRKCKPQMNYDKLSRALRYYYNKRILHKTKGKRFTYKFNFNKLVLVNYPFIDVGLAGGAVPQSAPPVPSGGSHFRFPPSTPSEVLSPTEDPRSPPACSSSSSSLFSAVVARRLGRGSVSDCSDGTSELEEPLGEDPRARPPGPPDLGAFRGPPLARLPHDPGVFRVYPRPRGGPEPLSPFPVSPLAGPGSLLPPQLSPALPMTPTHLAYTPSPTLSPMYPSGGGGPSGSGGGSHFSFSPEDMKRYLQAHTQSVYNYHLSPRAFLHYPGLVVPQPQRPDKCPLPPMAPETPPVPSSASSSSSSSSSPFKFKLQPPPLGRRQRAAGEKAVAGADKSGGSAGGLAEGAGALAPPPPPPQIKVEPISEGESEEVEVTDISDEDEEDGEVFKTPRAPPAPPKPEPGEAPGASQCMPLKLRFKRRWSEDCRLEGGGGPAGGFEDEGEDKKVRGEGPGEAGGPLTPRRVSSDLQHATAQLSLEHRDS
# Outline: as §1
# [10] = molecular target: T7, ETV3L (Homo sapiens, UniProt Q6ZN32 1-361)
# T7 sequence: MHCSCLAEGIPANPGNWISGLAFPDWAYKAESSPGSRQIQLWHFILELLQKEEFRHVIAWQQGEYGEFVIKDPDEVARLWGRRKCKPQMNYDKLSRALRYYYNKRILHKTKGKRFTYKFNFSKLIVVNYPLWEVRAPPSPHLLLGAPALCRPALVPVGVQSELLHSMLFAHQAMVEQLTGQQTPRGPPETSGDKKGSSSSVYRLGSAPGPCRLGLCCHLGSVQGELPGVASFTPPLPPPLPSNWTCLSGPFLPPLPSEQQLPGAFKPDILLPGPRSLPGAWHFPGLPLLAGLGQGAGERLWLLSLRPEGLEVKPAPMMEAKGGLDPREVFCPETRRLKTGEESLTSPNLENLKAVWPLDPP
# Outline: as §1
# [11] = molecular target: T8, ETS2 (Homo sapiens, UniProt P15036 1-469)
# T8 sequence: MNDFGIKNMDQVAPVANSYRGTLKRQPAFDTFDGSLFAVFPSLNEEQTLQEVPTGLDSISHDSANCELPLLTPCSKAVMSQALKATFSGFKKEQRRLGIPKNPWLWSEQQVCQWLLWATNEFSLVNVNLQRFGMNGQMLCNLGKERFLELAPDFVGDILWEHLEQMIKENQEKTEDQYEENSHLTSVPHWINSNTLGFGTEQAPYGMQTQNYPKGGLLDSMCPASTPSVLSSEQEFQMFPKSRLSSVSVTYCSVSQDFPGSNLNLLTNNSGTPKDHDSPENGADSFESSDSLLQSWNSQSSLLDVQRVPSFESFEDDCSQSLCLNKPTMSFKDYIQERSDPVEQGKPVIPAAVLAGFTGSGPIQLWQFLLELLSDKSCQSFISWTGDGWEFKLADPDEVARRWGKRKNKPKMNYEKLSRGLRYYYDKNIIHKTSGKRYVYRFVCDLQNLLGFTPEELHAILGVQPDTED
# Outline: as §1
# [12] = molecular target: T9, SPDEF (Homo sapiens, UniProt O95238 1-335)
# T9 sequence: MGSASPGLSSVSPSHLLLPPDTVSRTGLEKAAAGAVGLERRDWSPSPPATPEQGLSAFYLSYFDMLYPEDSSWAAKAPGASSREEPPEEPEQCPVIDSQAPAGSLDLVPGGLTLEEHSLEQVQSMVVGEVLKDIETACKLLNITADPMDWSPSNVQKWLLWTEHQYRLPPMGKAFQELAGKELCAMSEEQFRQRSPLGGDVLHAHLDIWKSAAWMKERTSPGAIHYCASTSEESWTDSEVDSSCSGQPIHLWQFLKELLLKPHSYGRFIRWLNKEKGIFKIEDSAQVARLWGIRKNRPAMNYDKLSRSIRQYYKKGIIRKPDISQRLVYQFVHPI
# Outline: as §1
# [13] = molecular target: T10, ETV7 (Homo sapiens, UniProt Q9Y603 1-341)
# T10 sequence: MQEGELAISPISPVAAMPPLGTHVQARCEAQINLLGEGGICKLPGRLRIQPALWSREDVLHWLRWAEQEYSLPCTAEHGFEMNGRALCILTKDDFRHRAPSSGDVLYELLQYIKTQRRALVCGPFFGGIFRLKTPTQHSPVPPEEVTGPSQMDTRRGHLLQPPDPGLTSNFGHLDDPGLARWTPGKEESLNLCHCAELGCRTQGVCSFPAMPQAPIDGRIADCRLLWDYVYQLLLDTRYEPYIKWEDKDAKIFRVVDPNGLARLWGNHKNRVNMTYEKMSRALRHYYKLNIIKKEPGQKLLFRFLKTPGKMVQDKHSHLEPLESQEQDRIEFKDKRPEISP
# Outline: as §1
# [14] = molecular target: T11, ELF5 (Homo sapiens, UniProt Q9UKW6-2 1-255)
# T11 sequence: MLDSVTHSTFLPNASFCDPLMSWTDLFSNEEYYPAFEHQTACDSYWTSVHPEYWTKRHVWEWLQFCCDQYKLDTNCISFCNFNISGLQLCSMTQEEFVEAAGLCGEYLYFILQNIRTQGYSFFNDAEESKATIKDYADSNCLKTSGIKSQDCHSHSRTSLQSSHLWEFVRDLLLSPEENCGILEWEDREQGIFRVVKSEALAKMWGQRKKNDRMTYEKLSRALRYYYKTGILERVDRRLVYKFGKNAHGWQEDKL
# Outline: as §1
# [15] = molecular target: T12, ETV3 (Homo sapiens, UniProt P41162-2 1-143)
# T12 sequence: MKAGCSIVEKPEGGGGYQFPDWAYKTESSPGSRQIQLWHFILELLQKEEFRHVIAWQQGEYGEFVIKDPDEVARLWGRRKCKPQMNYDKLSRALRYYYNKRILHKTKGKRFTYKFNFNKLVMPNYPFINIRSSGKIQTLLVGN
# Outline: as §1
# [16] = molecular target: ETV6 (Homo sapiens, UniProt P41212 1-452)
# Outline: as §1
# Chain of ETV1 (P50549 whole entry): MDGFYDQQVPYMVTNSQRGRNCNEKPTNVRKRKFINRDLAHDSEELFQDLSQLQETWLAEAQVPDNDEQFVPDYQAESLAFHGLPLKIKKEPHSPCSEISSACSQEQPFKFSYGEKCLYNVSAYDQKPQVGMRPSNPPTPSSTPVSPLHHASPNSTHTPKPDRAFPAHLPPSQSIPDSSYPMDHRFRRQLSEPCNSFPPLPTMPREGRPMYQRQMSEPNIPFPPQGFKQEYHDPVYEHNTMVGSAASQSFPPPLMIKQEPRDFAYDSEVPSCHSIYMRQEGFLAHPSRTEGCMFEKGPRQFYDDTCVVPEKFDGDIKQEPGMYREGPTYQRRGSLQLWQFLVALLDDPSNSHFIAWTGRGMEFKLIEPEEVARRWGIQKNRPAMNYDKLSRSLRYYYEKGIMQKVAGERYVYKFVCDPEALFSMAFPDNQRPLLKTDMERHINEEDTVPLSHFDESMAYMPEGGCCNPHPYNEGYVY
# Chain of ETV6 (P41212 whole entry): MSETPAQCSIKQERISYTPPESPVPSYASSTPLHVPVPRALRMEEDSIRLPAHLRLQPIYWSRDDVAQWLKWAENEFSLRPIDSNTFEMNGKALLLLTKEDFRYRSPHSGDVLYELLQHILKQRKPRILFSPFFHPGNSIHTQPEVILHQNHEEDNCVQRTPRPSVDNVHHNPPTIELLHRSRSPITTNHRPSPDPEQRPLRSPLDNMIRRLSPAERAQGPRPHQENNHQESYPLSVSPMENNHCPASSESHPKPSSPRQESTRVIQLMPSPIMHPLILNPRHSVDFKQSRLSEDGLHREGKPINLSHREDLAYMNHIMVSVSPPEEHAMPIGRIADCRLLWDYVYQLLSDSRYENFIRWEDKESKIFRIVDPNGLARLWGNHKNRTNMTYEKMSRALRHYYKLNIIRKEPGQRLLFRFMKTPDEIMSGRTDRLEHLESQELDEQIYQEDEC
# Chain of ETV5 (P41161 whole entry): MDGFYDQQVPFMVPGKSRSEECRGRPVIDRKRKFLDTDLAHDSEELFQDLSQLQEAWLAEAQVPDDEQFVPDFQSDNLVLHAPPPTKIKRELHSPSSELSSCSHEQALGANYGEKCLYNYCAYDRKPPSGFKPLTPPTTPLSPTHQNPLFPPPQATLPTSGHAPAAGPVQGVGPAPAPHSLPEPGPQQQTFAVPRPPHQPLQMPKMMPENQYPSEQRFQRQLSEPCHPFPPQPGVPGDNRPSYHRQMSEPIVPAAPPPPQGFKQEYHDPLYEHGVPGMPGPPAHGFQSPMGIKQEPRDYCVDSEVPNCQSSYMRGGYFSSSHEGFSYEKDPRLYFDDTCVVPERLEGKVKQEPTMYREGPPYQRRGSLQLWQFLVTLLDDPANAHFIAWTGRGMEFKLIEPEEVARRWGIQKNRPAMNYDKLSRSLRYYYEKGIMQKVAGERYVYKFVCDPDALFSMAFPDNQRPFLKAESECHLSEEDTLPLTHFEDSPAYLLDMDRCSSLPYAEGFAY
# Chain of ELF4 (Q99607 whole entry): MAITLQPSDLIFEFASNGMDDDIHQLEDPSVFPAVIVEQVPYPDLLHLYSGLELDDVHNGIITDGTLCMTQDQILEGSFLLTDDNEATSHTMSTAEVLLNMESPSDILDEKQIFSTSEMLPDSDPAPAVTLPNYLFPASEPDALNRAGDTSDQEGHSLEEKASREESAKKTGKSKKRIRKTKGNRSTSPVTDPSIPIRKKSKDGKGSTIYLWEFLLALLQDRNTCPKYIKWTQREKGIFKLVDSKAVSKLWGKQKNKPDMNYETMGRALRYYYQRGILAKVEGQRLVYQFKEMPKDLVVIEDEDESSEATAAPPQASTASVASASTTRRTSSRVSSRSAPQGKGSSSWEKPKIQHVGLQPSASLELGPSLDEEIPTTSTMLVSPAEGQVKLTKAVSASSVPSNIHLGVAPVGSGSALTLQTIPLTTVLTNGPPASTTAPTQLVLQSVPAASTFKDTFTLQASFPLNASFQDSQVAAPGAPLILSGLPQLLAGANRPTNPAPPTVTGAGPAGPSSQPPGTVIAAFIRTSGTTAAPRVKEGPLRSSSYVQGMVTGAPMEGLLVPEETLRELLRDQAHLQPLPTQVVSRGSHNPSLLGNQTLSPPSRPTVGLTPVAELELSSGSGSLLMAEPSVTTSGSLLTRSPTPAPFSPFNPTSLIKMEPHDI
Sequence,binding signal [1],binding signal [2],binding signal [3],binding signal [4],binding signal [5],binding signal [6],binding signal [7],binding signal [8],binding signal [9],binding signal [10],binding signal [11],binding signal [12],binding signal [13],binding signal [14],binding signal [15],binding signal [16]
GCTACC,"1.18 fold enrichment (6-mer frequency, TF over GST control)","1.17 fold enrichment (6-mer frequency, TF over GST control)","1.23 fold enrichment (6-mer frequency, TF over GST control)","1.24 fold enrichment (6-mer frequency, TF over GST control)","1.04 fold enrichment (6-mer frequency, TF over GST control)","1.08 fold enrichment (6-mer frequency, TF over GST control)","1.1 fold enrichment (6-mer frequency, TF over GST control)","1.26 fold enrichment (6-mer frequency, TF over GST control)","1.31 fold enrichment (6-mer frequency, TF over GST control)","1.15 fold enrichment (6-mer frequency, TF over GST control)","1.22 fold enrichment (6-mer frequency, TF over GST control)","1.22 fold enrichment (6-mer frequency, TF over GST control)","1.27 fold enrichment (6-mer frequency, TF over GST control)","1.24 fold enrichment (6-mer frequency, TF over GST control)","1.24 fold enrichment (6-mer frequency, TF over GST control)","1.16 fold enrichment (6-mer frequency, TF over GST control)"
CACCCT,"1.15 fold enrichment (6-mer frequency, TF over GST control)","1.19 fold enrichment (6-mer frequency, TF over GST control)","1.13 fold enrichment (6-mer frequency, TF over GST control)","1.24 fold enrichment (6-mer frequency, TF over GST control)","1.07 fold enrichment (6-mer frequency, TF over GST control)","1.26 fold enrichment (6-mer frequency, TF over GST control)","1.08 fold enrichment (6-mer frequency, TF over GST control)","1.24 fold enrichment (6-mer frequency, TF over GST control)","1.09 fold enrichment (6-mer frequency, TF over GST control)","1.26 fold enrichment (6-mer frequency, TF over GST control)","1.09 fold enrichment (6-mer frequency, TF over GST control)","1.13 fold enrichment (6-mer frequency, TF over GST control)","1.04 fold enrichment (6-mer frequency, TF over GST control)","1.11 fold enrichment (6-mer frequency, TF over GST control)","1.24 fold enrichment (6-mer frequency, TF over GST control)","1.05 fold enrichment (6-mer frequency, TF over GST control)"
